Screening results (PubChem BioAssay)
Rows were chosen to be rich in hits. Some 9.9% of all compounds tested hit in one or more screens of this group.
MCF10A rerep – DNA re-replication induction in MCF 10a cells. AID 624296. Potency, µM (series often up to 46.1 µM), for the others: at the top dose activity, positive = re-replication, usual class: activators. MCF 10A DNA re-replication, Hoechst nuclear intensity, 48 h. hit rate 2.9% among 350,000; also: potency is read from the fitted curve at half-maximal effect; % of control where 0% means no effect; nearly all actives have a fitted effect of over 50% in size
KB-3-1 cytotox – KB-3-1 parental cell cytotoxicity. hit rate 1.4% among 400,000. Potency, µM (titrated, usually from 46.1 µM), hits mostly cytotoxic. KB-3-1 viability, CellTiter-Glo ATP luminescence, 72 h; also: potency is read from the fitted curve at half-maximal effect; % is scaled to controls: 0 for no effect and ±100 for the full control effect; nearly all actives have a fitted effect of over 60% in size
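Cytotoxicity in the drug-sensitive parental line KB-3-1 was scored as loss of CellTiter-Glo luminescence following 72 h incubation with compound. Values come from curve fitting of normalized concentration-response data.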
KB-V1 cytotox – kills drug-selected multidrug resistant KB-V1 cells; KB-V1 MDR cells viability, CellTiter-Glo, 72 h; Potency, µM (top dose mostly 46.1 µM), actives largely listed as cytotoxic; hit rate 3.4% among 400,000; AID 1347076; also: potency is read from the fitted curve at half-maximal effect; % is scaled to controls: 0 for no effect and ±100 for the full control effect; nearly all actives have a fitted effect of over 60% in size
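Readout: CellTiter-Glo luminescence, 10 min after addition. Cells: KB-V1 MDR subline, 72 h at 37 degrees C with compound. Analysis: corrected, normalized data fitted to concentration-effect curves.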
IL1B secr inh – blocks inflammasome-driven IL-1 beta release | activity change, % at 57.5 µM | hit rate 4.7% among 360,000 | THP-1 LPS/ATP IL-1B secretion, AlphaLISA, 16 h; stronger effect = lower value; in the data active = activity change below about -50%; inconclusive = mostly about -30% to -49%; also: % is scaled to controls: 0 for no effect and ±100 for the full control effect
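Secreted IL-1B measured by AlphaLISA bead assay after 16 h compound exposure of THP-1 cells; compounds (final up to 57.5 uM) added 1 h before LPS (250 ng/mL) and ATP (1.25 mM) stimulation; lower signal means less secretion.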
SW480 rereplic – DNA re-replication induction in SW480 cells | AID 624297 | Potency, µM (highest dose often 46.1 µM), for the others: at the highest dose re-replication activation, actives largely listed as activators | SW480 DNA re-replication, Hoechst DNA content imaging, 48 h | hit rate 1.8% among 340,000; also: potency is read from the fitted curve at half-maximal effect; % of control where 0% means no effect; nearly all actives have a fitted effect of over 55% in size
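First, 250 cells per well were seeded. Next, compound or vehicle (23 nL) was pinned in, plates sat 48 hr at 37 C. Finally Hoechst was added for 40 min before fluorescence scanning.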
Active calls of the source: *; i = inactive; ? = inconclusive; · = not tested or not shown; [ ] = remark or other dose. Unless noted, calls follow the shape of the dose curve; as a rule, active = well fitted curve in the direction sought with a large enough effect; inconclusive = small, poorly fitted or top-dose-only effect, or another doubt; inactive = no such curve, though single readings can be large; an effect the other way counts as inactive or inconclusive.

SMILES | MCF10A rerep | KB-3-1 cytotox | KB-V1 cytotox | IL1B secr inh | SW480 rereplic
CC(C)(C)N(Cc1ccc2c(c1)OCO2)C(=O)/C=C\S(=O)c1ccccc1 (stereo not given) | 10µM* | ? | i | -61* | 9.2µM*
CN(Cc1ccc(F)cc1)C(=O)c1cccc(NS(=O)(=O)c2ccccc2)c1 | -2% | i | i | 6 | -3%
CCOC(=O)N1CCN(c2cc3nccnc3cc2F)CC1 | 0% | i | 21µM* | -15 | 12%
Oc1cccc(/C=N\Nc2nncc(-c3ccccc3)n2)c1 | ? | i | i | -62* | 14%
CCCCc1c(-c2ccccc2OC)ncn1CCc1cccc(Cl)c1 | · | ? | 15µM* | -25 | ·
COc1ccccc1C(NC(C)=O)c1cc(Cl)c2cccnc2c1O (stereo not given) | ? | ? | ? | 112 | 0.58µM*
COc1cc(NC(=O)Cn2ccc3ccccc3c2=O)cc(OC)c1OC | · | i | i | · | ·
CCN(CC)S(=O)(=O)c1ccc2c(c1)N(CC(=O)N1CCN(c3cccc(Cl)c3)CC1)C(=O)CO2 | · | i | i | · | ·
O=C(CCl)Nc1cn(-c2ccccc2)nc1-c1ccc(F)cc1 | ? | ? | ? | -107* | ?
COc1cccc(NC(=O)Cn2c(=O)n(Cc3ccco3)c(=O)c3cc(OC)c(OC)cc32)c1 | · | i | i | · | ·
COC(=O)/C=C/C(=O)Nc1ccc(O)c(Cl)c1 | ? | i | i | -99* | ?
Nc1c(C(=O)N2CCCCCC2)oc2ccccc12 | 0% | i | ? | 14 | 4%
Cc1cc(C)nc(N2CCC(C(=O)NCc3cccs3)CC2)n1 | -2% | i | 13µM* | -15 | -1%
CN1CCc2c(sc3c2C(=O)NC(c2cn(Cc4ccccc4)c4ccccc24)N3)C1 (stereo not given) | ? | 9.2µM* | 15µM* | ? | ?
CCCCOc1ccccc1C1C(C(=O)OC)=CN(CC)C=C1C(=O)OC | ? | i | i | -26 | 12µM*
Cc1ccc(S(=O)(=O)N2CCN(C(=O)CSCc3ccc(C(C)C)cc3)CC2)cc1 | 4% | ? | i | 14 | -14%
COc1ccc(COCC(O)CN(Cc2ccco2)Cc2ccccc2O)cc1 (stereo not given) | 7% | i | 21µM* | 5 | 2%
O=C(Nc1ccc2c(c1)CCC2)c1ccc(Br)o1 | 21µM* | i | i | -3 | -1%[9.22 µM]
CCN1C(=O)C(O)(c2c(C)[nH]c3ccccc23)c2ccccc21 (stereo not given) | · | i | ? | · | ·
Cc1cccc(N2CCN(C(=O)c3c(C)nn(Cc4ccccc4Cl)c3C)CC2)c1C | 15µM* | i | ? | ? | ?
Cc1ccc2nc(SCC(=O)Nc3cc([N+](=O)[O-])ccc3F)[nH]c2c1 | ? | i | 21µM* | 91 | -3%
O=C(c1ccco1)N1CCN(C(=O)c2cccs2)CC1 | 1.8µM* | i | i | 0 | 6.5µM*
CCOCCCNc1ncnc2onc(C)c12 | · | i | i | · | ·
O=C(NC(Nc1nc2ccc([N+](=O)[O-])cc2s1)(C(F)(F)F)C(F)(F)F)c1cccnc1 | 28% | 12µM* | ? | -70* | 12%
COc1ccccc1Nc1ccc(NC(=O)c2cccc([N+](=O)[O-])c2C)cc1 | -1% | 18µM* | ? | -27 | 38%
SMILES | MCF10A rerep | KB-3-1 cytotox | KB-V1 cytotox | IL1B secr inh | SW480 rereplic
COc1ccc(Nc2ccccc2C(=O)O)cc1 | -9% | i | i | 52 | ?
c1cnc2c(OCc3cn4cccnc4n3)cccc2c1 | 12µM* | i | i | -16 | -2%
CCOc1ccccc1OCCn1ncc2ccc(OC)c(OC)c2c1=O | 0% | i | i | -10 | -12%
CCc1ccccc1NC(=O)CN(Cc1ccccc1)S(=O)(=O)c1ccc(Br)cc1 | · | i | i | · | ·
Cc1cc(S(=O)(=O)NCCc2csc(-c3cccc(F)c3)n2)ccc1F | · | ? | i | · | ·
O=C(O)c1ccc(N/N=C/c2ccc(-c3ccc(Br)cc3)o2)cc1 | ? | i | i | 32 | 21µM*
COc1cc(OC)cc(C(=O)N[C@H](C(=O)OCC(=O)Nc2ccc(F)c(F)c2F)C(C)C)c1 | 0% | i | ? | 28 | -5%
CN1CCCN(S(=O)(=O)c2cccc(C(F)(F)F)c2)c2nc3ccccc3nc21 | 21µM* | i | i | 0 | ?
COc1cccc(/C=N/NC(=S)NC2CC3CCC2C3)c1OC (stereo not given) | 0% | i | i | 8 | -16%
COc1ccccc1Nc1cc(C(=O)NCc2cccnc2)c2ccccc2n1 | 14% | i | i | 30 | -3%
CCn1c(C(=O)Nc2ccccc2C(=O)OC)cc2sc(Cl)cc21 | · | i | i | · | ·
COc1ccc(C)cc1NC(=O)c1ccc([N+](=O)[O-])cc1[N+](=O)[O-] | -11%[9.22 µM] | i | i | 42 | -7%
CC1=C(C(=O)OC2CCCCC2)C(c2ccc(F)cc2)NC(=O)N1 (stereo not given) | 10% | i | i | -53* | -4%
COc1ccc(CNCC(O)(c2ccc(F)cc2)c2ccc(F)cc2)cc1 | ? | i | i | -89* | ?
COc1ccc(-c2csc(NC(=O)C3CSC4(C)CCC(=O)N34)n2)c(OC)c1 (stereo not given) | 15% | i | i | -71* | 13%
COc1ccc(Cn2c(C)c(C)c(C#N)c2NC(=O)Nc2cccc(C)c2)cc1 | ? | i | i | -7 | 0%
CCc1cc(C(=O)N2CCN(C(=O)c3ccccc3)CC2)sc1C | -2% | i | ? | -19 | 2%
COc1ccccc1Nc1nc(-c2ccccc2)nc2ccccc12 | 5% | i | i | -9 | 0.58µM*
O=C(Nc1ccccc1)c1cnc(-c2ccccc2)nc1-c1ccccc1 | ? | i | 10µM* | 6 | 13µM*
CCCOP(=O)(c1ccc(N(C)C)cc1)C(O)c1ccc(Br)cc1 (stereo not given) | -4% | i | i | -6 | -4%
COc1cccc(NC(=O)COc2ncnc3sc(C)c(C)c23)c1 | -4% | i | i | 9 | -9%
Cc1ccc(NC(=O)NNC(=O)COc2ccc(Cl)cc2)cc1 | -4% | i | i | 6 | -11%
CC(=O)Oc1c(I)cc(I)cc1C(=O)Nc1ccc(Cl)cc1 | 7.3µM* | 23µM* | 16µM* | -87* | ?
CC1CCCN(S(=O)(=O)c2ccc(NC(=O)CN3C(=O)NC(C)(c4ccccc4)C3=O)cc2)C1 (stereo not given) | 0% | i | i | -52* | -3%
